The source of these data is PubChem BioAssay (NCI).

Compounds without any hit were thinned out: in the full panel of roughly 83,000, 20% have a hit.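 Results are percent growth after 48 hours of single-concentration exposure. 100 means growth as in untreated cells, lower positive values show inhibition; negative values down to -100 show cell death.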 Values without a mark were called inactive. Active and inactive are the calls of the source.

For the assay, the system named is NCI-H226 lung. In words: NCI-60 one-dose screen, 48 h (100 = growth as untreated, 0 = no growth, -100 = all killed). Conditions: 10 µM unless noted. The protocol: Growth inhibition of the NCI-H226 human Non-Small Cell Lung tumor cell line is measured as a screen for anti-cancer activity. Cells are grown in 96 well plates and exposed to the test compound for 48 hours. Compounds are tested at a single concentration, which is 10^-5 M for most compounds. The reported endpoint is percent growth (GI% or GIPRCNT), where numbers from 0 - 100% represent growth inhibition, and numbers from -100% - 0 represent cell death. For example, a value of 40 represents 60% growth inhibition. A value of 0 means no net growth occurred over the course of the experiment. A value of -40 indicates 40% of cells at the beginning of the experiment died by the end of the experiment. A value of -100 means all cells are dead at the end of the experiment.
NCI-60 Human Tumor Cell Lines Screen was performed using the standard one-dose NCI protocol, which is described in more detail at https://dtp.cancer.gov/discovery_development/nci-60/default.htm.
Compounds with GIPRCNT values below 10 were considered active. Activity score was based on GIPRCNT using the following formula: […]
Score is 0 for GIPRCNT values of 100 or above, 50 for GIPRCNT values of 0, and 100 for GIPRCNT values of -100.
Take `CCn1c(Cc2ccccc2Nc2c(Cl)cccc2Cl)nnc1SCC(=O)NN1C(=O)/C(=C/c2cc(OC)c(O)c(OC)c2)SC1=S`: the growth was 40.7%. To `Cc1cc(C)nc(SC2=C(Nc3cccc(Cl)c3)C(=O)N(Cc3ccccc3)C2=O)n1` belongs 83% [30 µM]. For the compound `Fc1ccc2[nH]cc(SSc3c[nH]c4ccc(F)cc34)c2c1`, the growth was 52%.

`COc1cccc2c1C(=O)c1c(O)c3c(c(O)c1C2=O)C[C@](O)(C(=O)CO)C[C@H]3O[C@@H]1C[C@@H](NC(=O)CCCCCN(C)C2(c3ccc(F)cc3)CC3CCC2C3)[C@H](O)[C@@H](C)O1` (stereo not given in full): the growth is 59.3%. The same measure for `CCCCn1c(-c2ccc(C(=O)O/N=C(\N)c3ccc4ccccc4c3)cc2)nc(-c2ccccc2)c1-c1ccccc1`: 61.7%. To `COc1ccccc1Nc1nc(-c2cc3cccc(C(F)(F)F)c3oc2=O)cs1` belongs 13.4%. To `COCCNc1ccc2c3c(cccc13)C(=O)N(CCN(C)C)C2=O` belongs 5.99% (active); to `O=[N+]([O-])c1ccc(Nc2nc(NCCN3CCOCC3)ncc2[N+](=O)[O-])cc1`, 92%; to `NC(=O)c1cc(Cl)ccc1NC(=O)/C=C/c1ccccc1`, 63.6%. With `C#CCOc1ccc2ncnc(NCc3cccc(NC(=O)CCl)c3)c2c1`, the growth was 25.3% [8.25 µM]. To `CSc1ccc(SC2c3ccc(C)cc3Oc3nc(N)c(C#N)c(N)c32)cc1` (stereo not given) belongs -88.7% (active); to `Cn1cc(-c2nonc2-c2c[nH]c3ccc(F)cc23)c2cccnc21`, 57.3%; to `N#CN1CC[C@H](C(=O)Nc2cc3cc(C(N)=O)ccc3cn2)C1`, -10% (active). Consider `CC(C)(O)c1cn(CCCCN2C(=O)C(=O)c3ccccc32)nn1`, for which the growth is 94.8%.

On to `COc1ccc(Nc2c3c4c(cccc4[nH]c2=O)C(=O)c2ccccc2-3)cc1`, for which the growth is 17%.

Consider `CCN1CCC2(CC1)NC(=O)c1c(c3ccc(Cl)c(Cl)c3n1C)C2C#N` (stereo not given), for which the growth was 72%. To `CCCn1c(=O)[nH]c(N)c([C@H]2c3ccccc3Oc3[nH]c(=O)n(CCC)c(=O)c32)c1=O` belongs 102%. To `CC(C)C1=C[C@@]23CC[C@@H]4[C@](C)(CCC[C@@]4(C)C(=O)N4CCCNCC4)[C@H]2C[C@@H]1[C@H]1C(=O)CCC(=O)[C@H]13` belongs 101%; to `O=C1c2ccccc2OC=C(c2ccccc2)N1CCCCNc1ccc(S(=O)(=O)Nc2ncccn2)cc1`, 91.4%. The same measure for `CC1=C[C@H]2c3c(c(O)c(O)c4oc5c(C)cccc5c(=O)c34)[C@H](c3cc(O)c(O)c4oc5c(C)cccc5c(=O)c34)[C@H]2C(C)(C)C1`: 0.242% (active); for `O=C1NC(=S)NC(=O)C1CC(=O)n1c(-c2ccccc2)nc2ccccc21`: 86.1%. Regarding `CCOC(=O)c1c(C)oc2ncnc(N3CCN(C(=S)Nc4ccccc4)CC3)c12`, the growth is 87.2%. Turning to `COc1cc2nc(N3CCCC3)nc(NCCc3ccccc3)c2cc1OC`, the growth was 90.5%. On to `CCCOc1cc2ccccc2cc1C(=O)Nc1nc(N)c2c(ccc3nccc32)[nH]1`, for which the growth was -56.6% (active).

For the compound `COc1cc(/C=C/c2cc(O)c3cc(C(C)=O)c(=O)oc3c2)cc2c1O[C@]1(C)CC[C@@H](O)C(C)(C)[C@H]1C2`, the growth is 76.4%. To `COc1ccc(/C=C/c2nc(-c3n[nH]c(=O)n3-c3ccccc3)c3ccccc3n2)cc1` belongs 93.5%; to `CCCOc1ccc2nc(NC(=O)OC)[nH]c2c1`, 8.05% (active); to `Oc1ccc(N=Cc2ccccc2O)cc1`, 113%. To `COc1ccc(-c2nc3ccc(-c4nc5ccc(N6CCN(c7ccccc7)CC6)cc5[nH]4)cc3[nH]2)cc1OC` belongs 69.9%; to `O=C(O)c1ccc(NC(=O)c2ccc(-c3cccc([N+](=O)[O-])c3)o2)cc1`, 89.3%; to `CCCCCC(=O)Oc1ccc(/C(=C(\C)c2ccc(OC)cc2)c2ccc(OCCN3CCCCC3)cc2)cc1`, 98.7%.

As for `COc1ccc(C(=O)/C=C/c2cccnc2Nc2cc(OC)c(OC)c(OC)c2)cc1`, the growth is 41%.

For `CCN(CC)c1ccc(/C=N\NC(=O)/C=C/C=C/c2ccc3c(c2)OCO3)c(O)c1`, the growth is 49.5%.

`Cn1c(=O)[nH]c(=O)c2nc(CCC(=O)NCCC(=O)O)c(=O)[nH]c21`: the growth is 88.3%. To `C=C(C)C(=O)Nc1ccc(NC(C)C)cc1` belongs 131%; to `O=C(Cn1cccc(Nc2ccccc2)c1=O)Nc1ccccc1`, 103%. Consider `COc1ccc(-c2n[nH]nc2-c2csc3ccccc23)cc1OC`, for which the growth is 67.2%. Consider `O=c1ccccc(-c2ccc(Br)cc2)c1O`, for which the growth is 18.2%. The same measure for `CC(=O)c1cc2c(N)c(C(=O)Nc3cccc4ccccc34)sc2nc1C`: 81.3%; for `COc1cc2c(cc1OC)C(Sc1ccc(SC)cc1)c1c(nc(N)c(C#N)c1N)O2` (stereo not given): -65.7% (active).
